Source: PubChem BioAssay (NCI)
About 79,000 compounds went through this panel and 15% of them were active in at least one assay; those are over-represented in the sample as a whole. The source made the active and inactive calls. No stated cut-off is given here; in the data, active means growth inhibition above about 70%; inactive means the rest.

What was measured:
[1] = NCI Yeast Anticancer Drug Screen. Data for the mec2-1 strain (AID 157); conditions: S. cerevisiae mec2-1 strain, active compounds read high
Procedure, shortened: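 Compounds were applied to mec2-1 yeast cells. Their growth was then compared with that of vehicle-treated cultures to give growth inhibition.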

[2] = NCI Yeast Anticancer Drug Screen. Data for the rad14 strain (AID 159);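 further: 0% = growth of vehicle-treated control cultures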; conditions: S. cerevisiae rad14 strain growth inhibition, active compounds read high
Procedure, shortened: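 Test compounds were applied to a repair-deficient yeast strain. Its growth was then compared with that of cultures given vehicle alone, and inhibition was expressed relative to those controls.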

[3] = NCI Yeast Anticancer Drug Screen. Data for the sgs1 mgt1 strain (AID 161);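 further: 0% = growth of cultures given vehicle only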; conditions: S. cerevisiae sgs1 mgt1 strain, active compounds read high
Procedure, shortened: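 Growth of a repair-deficient yeast mutant was monitored after compound treatment and expressed as inhibition relative to vehicle-treated cultures.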

[4] = NCI Yeast Anticancer Drug Screen. Data for the CLN2oe strain (AID 163);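 further: 0% = growth of vehicle-only control cultures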; conditions: S. cerevisiae CLN2oe strain, active compounds read high
Procedure, shortened: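 Cells of an engineered yeast line with disturbed cell-cycle regulation are treated with compound. Inhibition of growth is then calculated relative to the vehicle-treated reference.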

[5] = NCI Yeast Anticancer Drug Screen. Data for the cln2 rad14 strain (AID 165);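 further: 0% = growth equal to vehicle treated cultures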; conditions: S. cerevisiae cln2 rad14 strain, active compounds read high
Procedure, shortened: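 Strain: cln2 rad14 yeast, altered in cell cycle control and DNA damage repair. Read-out: growth inhibition vs vehicle.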

[6] = NCI Yeast Anticancer Drug Screen. Data for the bub3 strain (AID 167); conditions: S. cerevisiae bub3 mutant strain, active compounds read high
Procedure, shortened: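 Yeast carrying a defined mutation is treated with each compound, and growth is compared with that of vehicle-exposed cells to give inhibition.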

[7] = NCI Yeast Anticancer Drug Screen. Data for the wt2 strain (AID 169);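 further: 0% = growth of vehicle-treated yeast cultures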; conditions: S. cerevisiae wt2 strain growth inhibition, active compounds read high
Procedure, shortened: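 Growth of compound-treated yeast is measured and expressed as inhibition relative to vehicle-only controls.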

[8] = NCI Yeast Anticancer Drug Screen. Data for the sgs1 strain (AID 173);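 further: 0% = growth of vehicle-only control cultures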; conditions: S. cerevisiae sgs1 mutant, active compounds read high
Procedure, shortened: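 Strain with an altered DNA repair or cell cycle pathway exposed to compound. Growth then measured. Value = inhibition versus vehicle control.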

[9] = NCI Yeast Anticancer Drug Screen. Data for the mlh1 rad18 strain (AID 175); conditions: S. cerevisiae mlh1 rad18 strain growth inhibition, active compounds read high
Procedure, shortened: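 A repair-deficient yeast strain is exposed to test compound, and growth is scored relative to vehicle-treated controls.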

[10] = NCI Yeast Anticancer Drug Screen. Data for the rad18 strain (AID 177); conditions: S. cerevisiae rad18 mutant growth inhibition, active compounds read high
Procedure, shortened: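 DNA-repair-defective yeast; compound treatment; growth inhibition scored against vehicle.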

[11] = NCI Yeast Anticancer Drug Screen. Data for the rad52 strain (AID 147);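 further: 0% = growth of vehicle-treated control cultures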; conditions: S. cerevisiae rad52 mutant growth inhibition, active compounds read high
Procedure, shortened: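 Growth of repair-deficient yeast cells was compared between compound-treated and vehicle-treated cultures to give percent inhibition.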

[12] = NCI Yeast Anticancer Drug Screen. Data for the wt1 strain (AID 149);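 further: 0% = growth of vehicle-treated wt1 cultures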; conditions: S. cerevisiae wt1 strain (SPY 50644) growth inhibition, active compounds read high
Procedure, shortened: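 wt1 yeast, compound-treated; % growth inhibition vs vehicle control.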

[13] = NCI Yeast Anticancer Drug Screen. Data for the rad50EPP+ strain (AID 151);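 further: 0% = growth of vehicle-treated control cultures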; conditions: S. cerevisiae rad50 mutant strain, active compounds read high
Procedure, shortened: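 Measured: growth inhibition of rad50EPP+ yeast. Reference: vehicle-treated controls. Screen uses strains with defined genetic alterations in DNA damage repair or cell cycle control.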

[14] = NCI Yeast Anticancer Drug Screen. Data for the mgt1 strain (AID 153); conditions: S. cerevisiae mgt1 mutant growth inhibition, active compounds read high
Procedure, shortened: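 Compounds were applied to mgt1 mutant yeast, and growth was then compared against vehicle-treated control cultures to give percent inhibition.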

[15] = NCI Yeast Anticancer Drug Screen. Data for the rad50 strain (AID 155);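 further: 0% = growth of vehicle-only cultures of the same strain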; conditions: S. cerevisiae rad50 strain growth inhibition, active compounds read high
Procedure, shortened: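 Genetically altered yeast (DNA repair pathway); compound treatment; growth inhibition vs vehicle ctrl.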

[16] = NCI Yeast Anticancer Drug Screen. Data for the mlh1 strain (AID 171);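 further: 0% = growth of vehicle-treated control cultures of the same strain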; conditions: S. cerevisiae mlh1 strain growth inhibition, active compounds read high
Procedure, shortened: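 Test agents were incubated with yeast bearing a defined DNA damage repair or cell cycle control alteration; values are growth inhibition normalised to vehicle-treated cultures.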

[17] = at 5.0 µM (retest, dose inferred, filed as 0.5)
[18] = at 50.0 µM (retest, dose inferred, filed as 5.0)

Measured: growth inhibition

O=C(c1ccccc1)C1C(c2ccccc2[N+](=O)[O-])N1C1CCCCC1 (stereo unspecified)
active: [1]; at 50.0 µM 94.7% | [1]; at 100.0 µM 88% | [3]; [18] 75% | [3]; at 50.0 µM 93.6% | [4]; at 100.0 µM 78% | [5]; at 50.0 µM 83.2% | [6]; at 33.0 µM 70% | [6]; [18] 72% | [6]; at 50.0 µM 95% | [6]; at 100.0 µM 87% | [7]; at 100.0 µM 84% | [8]; at 33.0 µM 85% | [8]; at 100.0 µM 91% | [9]; [18] 80% | [9]; at 50.0 µM 96.2% | [10]; at 33.0 µM 88% | [10]; at 100.0 µM 91%
inactive: [1]; [17] 1% | [1]; at 11.0 µM 23% | [1]; at 33.0 µM 66% | [1]; [18] 58% | [2]; at 1.2 µM -1% | [2]; at 3.7 µM 3% | [2]; at 11.0 µM 7% | [2]; at 33.0 µM 13% | [2]; at 100.0 µM 64% | [3]; [17] 15% | [4]; at 1.2 µM -4% | [4]; at 3.7 µM -2% | [4]; at 11.0 µM 3% | [4]; at 33.0 µM 38% | [5]; [17] -18% | [5]; [18] 13% | [6]; at 1.2 µM -11% | [6]; at 3.7 µM -2% | [6]; [17] -4% | [6]; at 11.0 µM -14% | [7]; at 1.2 µM 1% | [7]; at 3.7 µM 3% | [7]; at 11.0 µM 11% | [7]; at 33.0 µM 62% | [8]; at 1.2 µM 9% | [8]; at 3.7 µM 21% | [8]; at 11.0 µM 52% | [9]; [17] 0% | [10]; at 1.2 µM 10% | [10]; at 3.7 µM 23% | [10]; at 11.0 µM 65%

Cn1cc(NC(=O)c2cc(NC(=O)CN=C(N)N)cn2C)cc1C(=O)NCCC(=N)N
active: [11]; at 33.0 µM 97% | [11]; at 100.0 µM 98% | [12]; at 33.0 µM 85% | [12]; at 100.0 µM 96% | [13]; at 33.0 µM 73% | [13]; at 100.0 µM 96% | [14]; at 33.0 µM 94% | [14]; at 100.0 µM 99% | [15]; at 33.0 µM 97% | [15]; [18] 87% | [15]; at 50.0 µM 89.2% | [15]; at 100.0 µM 97% | [1]; at 33.0 µM 95% | [1]; at 50.0 µM 87.5% | [1]; at 100.0 µM 99% | [2]; at 33.0 µM 97% | [2]; at 100.0 µM 98% | [3]; at 50.0 µM 84.6% | [4]; at 33.0 µM 96% | [4]; at 100.0 µM 97% | [6]; at 33.0 µM 93% | [6]; [18] 70% | [6]; at 50.0 µM 87.3% | [6]; at 100.0 µM 97% | [7]; at 33.0 µM 95% | [7]; at 100.0 µM 97% | [16]; at 33.0 µM 93% | [16]; at 100.0 µM 98% | [8]; at 33.0 µM 93% | [8]; at 100.0 µM 96% | [9]; [18] 94% | [9]; at 50.0 µM 85.5% | [10]; at 33.0 µM 95% | [10]; at 100.0 µM 97%
inactive: [11]; at 1.2 µM 21% | [11]; at 3.7 µM 7% | [11]; at 11.0 µM 56% | [12]; at 1.2 µM 17% | [12]; at 3.7 µM 26% | [12]; at 11.0 µM 24% | [13]; at 1.2 µM 19% | [13]; at 3.7 µM 1% | [13]; at 11.0 µM 24% | [14]; at 1.2 µM 1% | [14]; at 3.7 µM 6% | [14]; at 11.0 µM 5% | [15]; at 1.2 µM 0% | [15]; at 3.7 µM 4% | [15]; [17] -30% | [15]; at 11.0 µM 67% | [1]; at 1.2 µM 20% | [1]; at 3.7 µM 18% | [1]; [17] -11% | [1]; at 11.0 µM 31% | [1]; [18] 44% | [2]; at 1.2 µM 18% | [2]; at 3.7 µM -2% | [2]; at 11.0 µM 35% | [3]; [17] 7% | [3]; [18] 11% | [4]; at 1.2 µM -1% | [4]; at 3.7 µM 0% | [4]; at 11.0 µM 16% | [5]; [17] -13% | [5]; [18] 28% | [5]; at 50.0 µM 68.5% | [6]; at 1.2 µM 11% | [6]; at 3.7 µM 18% | [6]; [17] 6% | [6]; at 11.0 µM 2% | [7]; at 1.2 µM 17% | [7]; at 3.7 µM 13% | [7]; at 11.0 µM 23% | [16]; at 1.2 µM -8% | [16]; at 3.7 µM -16% | [16]; at 11.0 µM -7% | [8]; at 1.2 µM 4% | [8]; at 3.7 µM 6% | [8]; at 11.0 µM 17% | [9]; [17] -18% | [10]; at 1.2 µM -4% | [10]; at 3.7 µM -18% | [10]; at 11.0 µM 14%
